Measured potencies and affinities stand elsewhere.
System: Cryptococcus neoformans
Details: Concentration 20 uM; ASSAY_TEST Inhibition of Fungal Growth; detection method Resazurin; Absorption (OD600-OD570); plate type 384well; NBS; CORNING #3640

| Structure (SMILES) | Inhibition |
| --- | --- |
| CC(O)CO.N[C@@H](C(=O)N[C@@H]1C(=O)N2C(C(=O)O)=C(CSc3c[nH]nn3)CS[C@H]12)c1ccc(O)cc1 | -40.25% |
| CCCN(CCC)S(=O)(=O)c1ccc(C(=O)O)cc1 [PROBENECID] | -7.72% |
| CC(C)(C(=O)c1cccnc1)c1cccnc1 [METYRAPONE] | -9.27% |
| CC(COc1ccccc1)NC(C)C(O)c1ccc(O)cc1.Cl (stereo not drawn) [ISOXSUPRINE HYDROCHLORIDE] | -2.3% |
| O=C1N[C@H](C(=O)O)CS1 [PROCYSTEINE] | -5.5% |
| CC(=O)O.NCc1ccc(S(N)(=O)=O)cc1 [MAFENIDE ACETATE] | -7.57% |
| C[C@]12C[C@H](O)[C@H]3[C@@H](CCC4=CC(=O)CC[C@@]43C)[C@@H]1CC[C@@H]2C(=O)CO [CORTICOSTERONE] | -3.25% |
| O=C(O)CCc1nc(-c2ccccc2)c(-c2ccccc2)o1 [OXAPROZIN] | -4.51% |
| Cl.O=C(c1ccc(OCCN2CCCCC2)cc1)c1c(-c2ccc(O)cc2)sc2cc(O)ccc12 [RALOXIFENE HYDROCHLORIDE] | -13.3% |
| Nc1ccc(O)c(C(=O)O)c1 [MESALAMINE] | 3.98% |
| CSc1nc2cc(Cl)c(Oc3cccc(Cl)c3Cl)cc2[nH]1 [TRICLABENDAZOLE] | -2.96% |
| CCOC(=O)C1=C(C)NC(C)=C(C(=O)OC)C1c1cccc(Cl)c1Cl (stereo not drawn) [FELODIPINE] | -9.45% |
| CC(C)NCC(O)COc1ccc(CCOCC2CC2)cc1.Cl (stereo not drawn) [BETAXOLOL HYDROCHLORIDE] | -9.53% |
| CCCN1CCCC[C@H]1C(=O)Nc1c(C)cccc1C.Cl [ROPIVACAINE HYDROCHLORIDE] | -6.59% |
| CC(Cc1ccccc1)(NC(=O)CN)c1ccccc1.Cl (stereo not drawn) [REMACEMIDE HYDROCHLORIDE] | -7.79% |
| O=C(CCNNC(=O)c1ccncc1)NCc1ccccc1 [NIALAMIDE] | -3.3% |
| CCN1CC(CCN2CCOCC2)C(c2ccccc2)(c2ccccc2)C1=O.Cl (stereo not drawn) | -0.87% |
| C[C@H]1[C@@H](OC(=O)CCC(=O)O)O[C@@H]2O[C@@]3(C)CC[C@H]4[C@H](C)CC[C@@H]1[C@@]24OO3 | -1.11% |
| CC(Cc1ccc(O)c(O)c1)(NN)C(=O)O.O (stereo not drawn) | -6.03% |

| Structure (SMILES) | Inhibition |
| --- | --- |
| CC1=C(/C=C/C(C)=C/C=C/C(C)=C\C(=O)O)C(C)(C)CCC1 [ISOTRETINOIN] | -2.4% |
| CN(C)CC[C@@H](c1ccc(Cl)cc1)c1ccccn1.O=C(O)/C=C\C(=O)O [DEXCHLORPHENIRAMINE MALEATE] | -7.42% |
| CC1Cc2ccccc2N1NC(=O)c1ccc(Cl)c(S(N)(=O)=O)c1 (stereo not drawn) [INDAPAMIDE] | -0.18% |
| CC(=O)Nc1nnc(S(N)(=O)=O)s1 [ACETAZOLAMIDE] | -2.97% |
| CCCCNC(=O)NS(=O)(=O)c1ccc(C)cc1 [TOLBUTAMIDE] | 0.26% |
| CCCCN1CCCC1CNC(=O)c1cc(C#N)c2ccccc2c1OC (stereo not drawn) [NAFADOTRIDE] | -22.16% |
| COc1cc(C(=O)NS(=O)(=O)c2ccccc2C)ccc1Cc1cn(C)c2ccc(NC(=O)OC3CCCC3)cc12 [ZAFIRLUKAST] | 1.96% |
| Cl.Clc1ccccc1CN1CCc2sccc2C1 [TICLOPIDINE HYDROCHLORIDE] | -6.79% |
| COc1cc2nc(N3CCN(C(=O)C4COc5ccccc5O4)CC3)nc(N)c2cc1OC (stereo not drawn) [DOXAZOSIN] | 2.35% |
| CC(=O)NS(=O)(=O)c1ccc(N)cc1 [SULFACETAMIDE] | 0.24% |
| CNNCc1ccc(C(=O)NC(C)C)cc1.Cl [PROCARBAZINE HYDROCHLORIDE] | -6.46% |
| COc1c2occc2cc2ccc(=O)oc12 [METHOXSALEN] | -0.09% |
| Nc1nc(Cl)nc2c1ncn2[C@@H]1O[C@H](CO)[C@@H](O)[C@H]1O | 0.98% |
| O=C([O-])Cc1ccccc1Nc1c(Cl)cccc1Cl.[Na+] [DICLOFENAC SODIUM] | 1.05% |
| O=C(O)COCCN1CCN([C@H](c2ccccc2)c2ccc(Cl)cc2)CC1 [LEVOCETIRIZINE] | 0.71% |
| Br.CN(C)CCCC1(c2ccc(F)cc2)OCc2cc(C#N)ccc21 (stereo not drawn) [CITALOPRAM HYDROBROMIDE] | -12.2% |
| CN(C)c1nc(N(C)C)nc(N(C)C)n1 [ALTRETAMINE] | -7.07% |
| C[C@]12CC[C@@H]3c4ccc(O)cc4CC[C@H]3[C@@H]1CC[C@@H]2O [ESTRADIOL] | -4.05% |
| CC(C)NCC(O)COc1ccc(CC(N)=O)cc1 (stereo not drawn) [ATENOLOL] | 1.62% |

Source: ChEMBL document CHEMBL4513141, “CO-ADD screening of NIH (USA) - Clinical Collection” (2021)
